Screening results from PubChem.
This excerpt belongs to a sample that is enriched for hits.
TbPYK inhibitor: blocks Trypanosoma brucei pyruvate kinase | Q57TT1 | TbPYK enzyme, Kinase-Glo Plus ATP luminescence, 45 min | Potency, µM (highest dose often 76.8 µM), for the others: at the highest dose activity, negative = inhibition, usual class: inhibitors | 0.12% of 410,000 active | AID 624173; also: potency is read from the fitted curve at half-maximal effect; % is scaled to controls: 0 for no effect and ±100 for the full control effect; nearly all actives have a fitted effect of over 50% in size
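Screened from lowest to highest concentration, compounds were pinned into TbPYK/substrate mixtures, and ADP (130 uM final) was added. Plates sat at room temperature for 45 min prior to Kinase-Glo Plus detection by luminescence.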
LmPK inhibitor: LmPK (Leishmania mexicana) enzyme inhibition. Q27686. purified LmPK, Kinase-Glo ATP luminescence, 1 h. Potency, µM (titrated, usually from 57.5 µM), for inactives: at the highest dose activity change, negative = inhibition, most hits filed as inhibitors. 0.37% of 290,000 active. AID 1721; also: potency is read from the fitted curve at half-maximal effect; % is scaled to controls: 0 for no effect and ±100 for the full control effect
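qHTS format; LmPK 0.1 nM; substrates PEP 0.5 mM and ADP 0.1 mM. One-hour room-temperature incubation, then coupled luciferase luminescence; 0.5 nM enzyme wells mark activation.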
Shiga toxin inh: blocks Shiga toxin action in Vero cells. Vero cells, Shiga toxin protein synthesis inhibition reporter. inhibition, % at 38.7 µM. 9.2% of 290,000 active; in the data active = inhibition mostly above about 28%, no sharp cut-off; inactive = mostly below about 43%; also: 0% is about no effect
Sm TGR inh: inhibitors of Schistosoma mansoni thioredoxin glutathione reductase. Q962Y6. purified TGR, DTNB reduction, TNB absorbance 405 nm. Potency, µM (top dose mostly 114 µM), for the others: at the top dose activity change, negative = inhibition, usual class: inhibitors. 3% of 360,000 active; also: potency is read from the fitted curve at half-maximal effect; % is scaled to controls: 0 for no effect and ±100 for the full control effect; nearly all actives have a fitted effect of over 60% in size
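TGR 20 nM + NADPH 100 uM (dispensed conc.), cpd preinc 15 min RT; start with NADPH (500 uM addition) then DTNB (15 mM addition). Kinetic TNB absorbance, 405 nm filter. Four-parameter Hill fit across titration.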
Giardia FBPA inh: blocks Giardia fructose-bisphosphate aldolase activity. AID 2451. 0.71% of 290,000 active. purified Giardia FBPA. Potency, µM (doses to about 59.6 µM), for the others: at the highest dose activity, negative = inhibition, hits mostly inhibitors. A8B2U2; also: potency is read from the fitted curve at half-maximal effect; % is scaled to controls: 0 for no effect and ±100 for the full control effect; nearly all actives have a fitted effect of over 55% in size
Target sequence (A8B2U2 whole entry, looked up): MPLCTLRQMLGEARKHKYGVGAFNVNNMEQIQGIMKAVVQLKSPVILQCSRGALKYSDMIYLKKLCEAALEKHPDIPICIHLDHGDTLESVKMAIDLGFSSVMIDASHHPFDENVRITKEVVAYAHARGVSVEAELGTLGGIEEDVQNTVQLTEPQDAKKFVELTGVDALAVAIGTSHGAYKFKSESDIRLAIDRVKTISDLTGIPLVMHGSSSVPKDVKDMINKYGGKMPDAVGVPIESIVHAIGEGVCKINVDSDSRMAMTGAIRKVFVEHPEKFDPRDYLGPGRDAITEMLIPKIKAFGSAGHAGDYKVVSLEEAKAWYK
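40 nM FBPA preincubated 10 min at RT with compound (up to 57.5 uM final), then substrate plus GAPDH/TPI/NAD/arsenate coupling and diaphorase/resazurin added. Fluorescence read after 20 min at RT, 525/598 nm.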
CHX counter: counter-screen for Shiga toxin inhibitors: cycloheximide protein synthesis inhibition; cell reporter, cycloheximide protein synthesis inhibition counterscreen; max response, %; 12% of 300,000 active; AID 2314; in the data active = max response mostly above about 13%, no sharp cut-off; inactive = mostly below about 14%; also: read at 38.3 µM for the half of the compounds with a filed dose; 0% is about no effect
Starred values were filed as active, the others as inactive; ? = inconclusive; . = no result shown. Unless noted, calls follow the shape of the dose curve; as a rule, active = well fitted curve in the direction sought with a large enough effect; inconclusive = small, poorly fitted or top-dose-only effect, or another doubt; inactive = no such curve, though single readings can be large; an effect the other way counts as inactive or inconclusive.

SMILES	TbPYK inhibitor	LmPK inhibitor	Shiga toxin inh	Sm TGR inh	Giardia FBPA inh	CHX counter
Cc1nn2c(C)c(C(=O)NCC(C)c3ccccc3)cnc2c1-c1ccccc1 (configuration not stated)	0%	.	.	0%	.	.
COc1cc(CNc2ccc(N3CCCC3)cc2)ccc1OCc1ccccc1F	-34%	-21%	173*	?	4%	64*
O=C(O)c1cc(-c2ccc3ccccc3n2)nc2ccccc12	-6%	-1%	-2	4%	?	5
Clc1ncccc1-c1nnn(-c2ccccc2Br)n1	1%	-6%	73*	-2%	-1%	34*
Cc1cc2nc(-c3ccc(OCc4ccc(F)cc4)cc3)cc(C(F)(F)F)n2n1	-5%	.	.	4%	.	.
Cc1ccc(C(=O)Nc2ccc3oc(-c4ccc(C(C)(C)C)cc4)nc3c2)cc1	-21%	.	.	-1%	.	.
Cc1nc(NC(=S)NC(=O)COc2ccccc2Cl)ccc1Br	-6%	0%	14	1%	-8%	0
NS(=O)(=O)c1ccc(NC(=S)NC(=O)/C=C/c2ccco2)cc1	-15%	7%	-13	40µM*	-17%	1
CCn1c(SCC(=O)Nc2ccc(F)cc2)nnc1C1CC1	-2%	-5%	23	-14%	5%	19*
C=C[C@]1(C)C=C2C(=O)[C@@]3(O)OC(=O)[C@@]4(CCCC(C)(C)[C@H]34)[C@@]2(O)CC1	-8%	.	.	.	.	.
Oc1ccc(Br)cc1-c1cc(-c2ccco2)[nH]n1	-11%	0%	42	-27%	-2%	8
COc1ccc(-c2cc(=O)c3cc(OC)ccc3[nH]2)cc1	-25%	?	94*	-1%	0%	61*
COc1ccc(NC(=O)CSc2nccn2Cc2ccco2)cc1OC	-4%	1%	36*	-6%	.	27*
Cc1c(C(=O)NCc2ccco2)oc2ccc(Br)cc12	-4%	.	.	-21%	.	.
CC(C)(C)NC(=O)N1CCC(C(=O)O)CC1	12%	.	.	13%	.	.
COc1cc(/C=N/NC(=O)c2nonc2N)cc(OC)c1OC	-1%	-2%	87*	0%	-1%	32*
CCOC(=O)CC(=O)CSc1ccc2nnc(-c3cccc(F)c3)n2n1	-6%	5%	-32	-6%	9%	-2
CC(C)c1nnc(NC(=O)c2sc3ccccc3c2Cl)s1	-11%	-2%	67*	-16%	.	29*
CCCOC(=O)C1=C(C)NC(=O)NC1c1cccc2ccccc12 (configuration not stated)	2%	7%	-6	4%	3%	1
CC(C)c1nnc(NC(=O)c2ccc3ccccc3c2)s1	-6%	-2%	108*	6%	.	51*
O=C(Nc1ccc(Oc2ccccc2)cc1)C1CCCO1 (configuration not stated)	2%	3%	190*	2%	-5%	31*
C=CCNC(=S)NNC(=O)COc1ccc2cc(Br)ccc2c1	1%	-2%	101*	.	4%	44*
O=C(NCC(=O)N1CC(O)CC1C(=O)N1CC(O)CC1C(=O)OCc1ccccc1)OCc1ccccc1 (configuration not stated)	2%	2%	88*	-1%	9%	20
Cc1cc(C)cc(-n2nnc3ccccc3c2=O)c1	-1%	.	.	.	.	.
C/C(=N\Nc1cccc2cccnc12)c1ccc[nH]1	-8%	-16%	75*	-5%	-13%	40*
SMILES	TbPYK inhibitor	LmPK inhibitor	Shiga toxin inh	Sm TGR inh	Giardia FBPA inh	CHX counter
CC1(C)Cn2c(nnc2-c2cccc(O)c2)S1	-4%	-5%	66*	0%	14%	24*
C(=N\Nc1nc2ccccc2s1)/c1ccccn1	-16%	?	-25	2%	?	-5
CCc1nc(N)nc(N)c1-c1ccc(N(C)Cc2ccccc2)c([N+](=O)[O-])c1	-3%	.	.	.	.	.
CC(C)(C)CC(=O)NC(=S)NCCc1ccccc1	-2%	-4%	62	-34%	-1%	30*
COc1cc(OC)cc(C(=O)N2CCN(c3ccc(N4CCOCC4)nn3)CC2)c1	3%	.	.	-19%	.	.
CCSc1nnc(NC(=O)c2cccnc2)s1	-9%	-12%	35	2%	?	17*
S=c1[nH]nc(-c2ccco2)n1/N=C/C(Cl)=C/c1ccccc1	-41%	1%	73*	-36%	4%	53*
CCOc1ccccc1C(=O)Nc1cc2c(cc1N1CCOCC1)n(C)c(=O)n2C	-5%	.	.	-8%	.	.
Cc1ccc2c(c1)c1c(c(=O)n(-c3cccc(Cl)c3)c(=O)n1CC(=O)Nc1c(C)cccc1C)n2C	-1%	.	.	-6%	.	.
O=C(Nc1nnc(C(F)(F)F)s1)c1ccc(Br)s1	-9%	-2%	54*	8%	?	21*
N#Cc1ccccc1CSc1nnc(Cc2ccccc2)o1	-8%	-4%	53*	.	0%	21*
c1ccc(Cn2c(-c3cncs3)nc3ccccc32)cc1	-6%	-3%	47	9%	13%	60*
CSc1ccccc1OCc1cc(C(=O)N(C)Cc2ccncn2)no1	1%	0%	105*	2%	.	49*
O=[N+]([O-])c1ccc(-[n+]2nc(-c3ccccc3)nn2-c2ccccc2)cc1	5%	-6%	-6	-23%	-24%	-2
CSc1ccccc1NC(=O)Nc1ccccc1Cl	-14%	2%	38	7%	-6%	24*
Cn1c(=O)c2c(nc3n2CC(O)CN3c2ccc(O)cc2)n(C)c1=O (configuration not stated)	6%	-2%	-1	20µM*	3%	0
O=C(NNc1nc2cc3c(cc2s1)OCO3)c1ccc(F)cc1	-28%	-1%	68*	-19%	4%	24*
Cc1cccc2sc(N(CCCN(C)C)C(=O)c3ccc(S(=O)(=O)N4CCc5ccccc5C4)cc3)nc12	7%	7%	15	-8%	-10%	18
CCn1ccc2cc(S(=O)(=O)N3CCC(C(=O)NCCOC)CC3)ccc21	-2%	.	.	?	.	.
CCOc1cc(-c2nc3ccccc3s2)ccc1O	-11%	0%	65*	0%	1%	56*
CCOC(=O)C1(Cc2cccc(OC)c2)CCCN(S(=O)(=O)CC)C1 (configuration not stated)	-6%	0%	6	9%	-1%	1
COc1cccc(CNC(=O)CCC2CCCN(C(=O)c3cc4ccccc4o3)C2)c1 (configuration not stated)	-2%	?	68*	6%	-3%	48*
Cc1ccc(NS(=O)(=O)c2ccc(NC(=O)c3ccc(Br)o3)cc2)c(C)c1	2%	6%	21	-1%	-6%	-2
